Compound activity as filed in PubChem BioAssay.
CYP2C19 inh = blockers of cytochrome P450 2C19 activity – biochemical, luminescence, ADME assay, primary screen; P33261; CYP2C19 Supersomes, luciferin-H EGE luminescence, 30 min; inhibition, % at 5 µM; 21% of 96,000 active;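 active means CYP2C19 inhibition above a set limit at 5 µM in the primary screen, cut at about 50% in these data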;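 further: plate controls were negative control wells for no effect and 2.5 mM tranylcypromine positive control for full effect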
Target sequence (P33261 whole entry, looked up): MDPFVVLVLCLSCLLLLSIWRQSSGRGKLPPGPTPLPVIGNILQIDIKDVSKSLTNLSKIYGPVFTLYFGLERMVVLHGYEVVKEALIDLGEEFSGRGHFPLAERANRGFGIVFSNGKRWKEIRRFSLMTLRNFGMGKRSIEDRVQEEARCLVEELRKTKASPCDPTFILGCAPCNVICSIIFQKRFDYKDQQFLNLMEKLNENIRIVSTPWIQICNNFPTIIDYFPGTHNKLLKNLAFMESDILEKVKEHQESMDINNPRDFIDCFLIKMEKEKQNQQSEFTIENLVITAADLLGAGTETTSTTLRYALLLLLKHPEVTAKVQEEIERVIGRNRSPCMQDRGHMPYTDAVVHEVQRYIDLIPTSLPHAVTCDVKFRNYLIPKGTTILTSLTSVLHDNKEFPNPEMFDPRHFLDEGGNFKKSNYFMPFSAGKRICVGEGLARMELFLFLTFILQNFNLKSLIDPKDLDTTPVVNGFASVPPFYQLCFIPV
CYP2C9 inh = blockers of cytochrome P450 2C9 activity – biochemical, luminescence, ADME assay, primary screen; P11712; CYP2C9 Supersomes, luciferin-H conversion; inhibition, % at 5 µM; 20% of 96,000 active; AID 777, 2007;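 active means blocking of liver enzyme CYP2C9 beyond about 50% at 5 µM, limit read from the data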
CYP2C9 activ = human CYP2C9 activators, primary screen, biochemical, luminescence; recombinant CYP2C9, luciferin-H conversion; active compounds read high; factor 1 = untreated enzyme, 0 = blocked; activation factor at 5 µM; 1.4% of 96,000 active; AID 1024, 2008;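 active means activation factor of 2 or more for CYP2C9 at a 5 µM dose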;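 further: 0 = sulfaphenazole-blocked wells and 1 = vehicle-only wells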
MRP-1 activ = H69AR viability gain despite doxorubicin, primary screen, MRP-1 activator project, H69AR cells, CellTiter-Glo; viability rescue; viability increase, % at 10 µM; 0.61% of 140,000 active; AID 799, 2007;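 active means viability gain under doxorubicin at or above a set limit, the compound median plus 3 SD, cut at about 4.7% in these data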;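 further: MRP-1 overexpressing cells given doxorubicin 25 µM after compound pretreatment; 18-22 h compound pretreatment then 72 h with doxorubicin before readout; 0% = doxorubicin-only wells and 100% = vehicle-treated cells without doxorubicin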
MRP resist rev = reversal of MRP1-mediated doxorubicin resistance, primary screen, H69AR cells, doxorubicin co-treatment; 0.04% of 85,000 active; AID 602, 2007; H69AR cells + 2 uM doxorubicin, CellTiter-Glo, 72 h; differential viability (reversal), % at 10 µM;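 active means viability drop by adding the cancer drug above about 55%, with treated viability meeting a 40% cutoff, limit read from the data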;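 further: viability without doxorubicin minus viability with 2 µM doxorubicin for each compound; larger differential means the compound sensitizes cells more to doxorubicin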
CYP2C19 activ = human CYP2C19 activators, primary screen, biochemical, luminescence; Cytochrome P450 2C19 (Homo sapiens), P33261; recombinant CYP2C19, luciferin-H EGE luminescence; active compounds read high; 0 = fully inhibited enzyme, 1 = untreated enzyme; 96,000 tested, under 10 active; activation factor at 5 µM;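 active means activation factor of at least 2 at 5 µM in the primary screen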;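 further: 0 = wells with 2.5 mM tranylcypromine and 1 = vehicle-only wells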
Active calls of the source: *; . = no result given. Rows were chosen to be rich in hits. Some 21% of all compounds tested hit in one or more screens of this group.

SMILES	CYP2C19 inh	CYP2C9 inh	CYP2C9 activ	MRP-1 activ	MRP resist rev	CYP2C19 activ
Cc1ccc(N2CC(C(=O)NCc3ccccn3)CC2=O)cc1 (stereo not drawn)	17.0	25.6	0.7	-1.9	6.6	0.8
COc1ccccc1N(CC(=O)NC(C)C)S(=O)(=O)c1cccs1	.	.	.	-2.4	.	.
CCOC(=O)CN1N=C(c2ccc(Cl)s2)CSC1=O	.	.	.	-0.2	.	.
CCOC(=O)C1CCN(Cc2nc3ccccc3c(=O)n2-c2ccc(OCC)cc2)CC1	17.6	53.5*	0.5	-4.8	46.7	0.8
c1ccc2c(CSCCc3ccncc3)cccc2c1	97.0*	93.7*	0.1	-4.0	-30.9	0
N/C(=N\OC(=O)c1cc(Cl)ccc1Cl)c1cccnc1	72.1*	34.5	0.7	-2.1	-13.1	0.3
O=C(Nc1nc(-c2ccccc2)cs1)C1CCCCN1S(=O)(=O)c1ccc(Cl)cc1 (stereo not drawn)	30.3	94.9*	0.1	-5.5	.	0.7
COc1ccc(/C=C/C(=O)c2ccccc2)cc1COc1ccc(F)cc1	16.2	64.8*	0.4	-5.1	.	0.8
O=c1[nH]c(N2CCOCC2)nc2c1CCCC2	-0.7	-10.8	1.1	-0.7	.	1
Cc1cc(Br)c(Cl)cc1NC(=O)CN1C(=O)C2C3CC(c4ccccc4)C(C3)C2C1=O (stereo not drawn)	.	.	.	-5.7	.	.
CCOc1ccc(CCNC(=O)CCc2nc(-c3ccc(C)cc3)no2)cc1OCC	32.1	41.0	0.6	-4.3	7.2	0.7
O=C(NC(C(=O)c1ccccc1)n1ccc(=O)[nH]c1=O)c1ccccc1 (stereo not drawn)	-7.1	-5.9	1.1	-0.4	5.9	1.1
CC(Sc1nnc(Cc2cccs2)n1C1CCCCC1)C(=O)N1CCc2ccccc21 (stereo not drawn)	77.6*	76.1*	0.2	-1.7	-6.3	0.2
CCOC(=O)c1ccc(NC(=O)CCc2nc(-c3ccccc3Cl)no2)cc1	24.7	95.6*	0	-4.8	-41.8	0.8
COC(=O)CCCC(=O)Nc1c(F)c(F)c(F)c(F)c1F	9.0	6.8	0.9	-1.8	-8.6	0.9
CCC(=O)Nc1ccc(N2CCC(C)CC2)cc1	.	.	.	-6.0	2.7	.
Cc1ccc(C2CC(c3ccccc3)=NN2c2ccccc2)o1 (stereo not drawn)	.	.	.	4.0	.	.
COc1ccc(-c2noc(CCC(=O)Nc3nc4ccccc4s3)n2)cc1	1.6	68.0*	0.3	-2.6	-8.4	1
CCOC(=O)c1cc(-c2ccc(C)o2)n[nH]1	42.3	52.2*	0.5	-2.6	.	0.6
Cc1nnc(SCC(=O)NC2CCCCC2)n(N)c1=O	-19.0	-4.0	1	-0.2	.	1.2
COc1ccc(C2CC(C(F)(F)F)n3nc(C(=O)O)c(Cl)c3N2)cc1OC (stereo not drawn)	-8.7	2.2	1	-1.4	-13.4	1.1
N#Cc1cc2c(nc1SCc1cccnc1)CCCC2	77.6*	60.1*	0.4	2.5	6.5	0.2
O=C(NCCCCc1ccccc1)C12CN(Cc3ccccc3)CC1C(c1ccc([N+](=O)[O-])cc1)=NO2 (stereo not drawn)	78.5*	57.7*	0.4	-0.5	.	0.2
CC1CCN(c2nc3ccc(C(=O)N4CCN(Cc5ccccc5)CC4)cc3s2)CC1	59.6*	37.4	0.6	0.1	-4.8	0.4
CCOC(=O)Nc1ccc2c(c1)N(C(=O)CN1CCN(C)CC1)c1ccccc1S2	57.6*	21.6	0.8	-2.6	.	0.4
SMILES	CYP2C19 inh	CYP2C9 inh	CYP2C9 activ	MRP-1 activ	MRP resist rev	CYP2C19 activ
Clc1cccc(-c2nc(-c3ccccn3)no2)c1	51.4*	32.9	0.7	-3.7	-1.3	0.5
CC(=O)c1cc2c(cc1NC(=O)CCNC(=O)c1ccccc1Cl)OCO2	60.2*	73.9*	0.3	0.0	13.2	0.4
CC(C)n1c(N2CCN(C(=O)c3cccs3)CC2)nc2ccccc21	50.9*	58.5*	0.4	-3.9	-4.6	0.5
CCN1CCN(C(=O)CCc2nc3ccccc3c(=O)[nH]2)CC1	0.7	6.3	0.9	-0.7	-0.3	1
COc1ccc(C(=O)/C=C\N2CCOCC2)cc1	14.3	10.1	0.9	-1.1	4.8	0.9
Cc1cccc(C(=O)Oc2ccccc2C2C[C@]3(C)CC(=O)NC3N2C(=O)c2cccc(C)c2)c1 (stereo partly drawn)	40.7	57.4*	0.4	-1.1	19.0	0.6
COc1cc(O)oc1C=Nc1ccc(Oc2ccccc2)cc1	36.4	21.7	0.8	-1.9	.	0.6
CC1=NN(C(=O)c2ccc(Cn3nc(C)c(Br)c3C)cc2)C(O)(C(F)(F)F)C1 (stereo not drawn)	.	.	.	5.2*	.	.
O=C(O)CSc1nnc(CNc2ccc(Cl)cc2)n1Cc1ccccc1	-5.9	-12.2	1.1	0.6	-8.0	1.1
COc1cccc(CNC(=O)c2cc3ccccn3n2)c1	66.2*	-32.8	1.3	-0.2	1.9	0.3
N#C/C(=C\c1cn[nH]c1-c1ccc(Cl)cc1)C(=O)NC1CC1	.	.	.	-1.0	.	.
COC(=O)c1ccccc1NC(=O)CSCC(=O)Nc1ccc(F)cc1	58.6*	35.4	0.6	-4.3	.	0.4
CSc1nc(Sc2ccccc2)c2ccccc2n1	49.2	84.7*	0.2	-1.9	.	0.5
COC(=O)CSc1nnc(-c2ccc(OC)cc2OC)o1	9.6	-9.5	1.1	-0.6	-6.8	0.9
CCOc1ccc(NC(=O)C(C)Oc2ccccc2C(=O)Nc2ccc(C)c(Cl)c2)cc1 (stereo not drawn)	.	.	.	-6.3	.	.
Cc1cc(=O)oc2cc(OC(C)C(=O)Nc3nccs3)ccc12 (stereo not drawn)	81.0*	79.8*	0.2	-2.2	10.8	0.2
CC12CCC(C(=O)N3CCCc4ccccc43)(OC1=O)C2(C)C (stereo not drawn)	.	.	.	-1.4	.	.
CCNc1nnc(-c2ccc(C)cc2)o1	60.8*	18.6	0.8	0.4	13.0	0.4
O=c1c2ccccc2c2c(O)nc(-c3ccccc3)n2n1Cc1ccccc1	10.3	53.9*	0.5	-0.8	.	0.9
CC(=O)Nc1ccc(OC(F)(F)C(F)F)c(NC(C)=O)c1	-14.6	-6.5	1.1	0.4	.	1.1
CC1(C)CC(=O)C2=C(C1)N(Cc1ccco1)C(=O)NC2(C(F)(F)F)C(F)(F)F	4.4	7.2	0.9	-1.0	13.8	1
O=C(NNC(=O)c1ccccc1-n1cccc1)c1ccc(Cl)cc1	-0.6	-78.0	1.8	-0.4	.	1
CC(=O)N1CCN(C(=O)COc2ccc(Br)cc2)CC1	88.8*	-0.4	1	1.2	14.7	0.1
